tim10-1 inh = growth inhibitors of tim10-1 mutant yeast, primary screen, luminescence, uHTS; 330,000 compounds, 2.2% hits; S. cerevisiae tim10-1 ts strain growth, BacTiter-Glo, 24 h; inhibition, % at 20 µM;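 active = inhibition of at least 40%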;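 also: mutant grown at 25 °C; 0% = DMSO wells with yeast and 100% = wells holding no yeast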
PfHsp90 set2 = growth inhibition of PfHsp90-expressing yeast, primary screen, antimalarial PfHsp90 inhibitor project, S. cerevisiae, BacTiter-Glo luminescence, single point, set 2; inhibition, % at 9.4 µM; AID 504621, 2011; BacTiter-Glo ATP, 48 h; yeast lacking PDR1 and PDR3 efflux regulators; 310,000 compounds, 0.32% hits;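 active = every replicate shows inhibition above about 80%, whatever the replicate mean, limit read from the data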;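 also: 0% = DMSO neutral controls and 100% = 20 µM radicicol positive controls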
tim23-1 inh = growth inhibitors of tim23-1 mutant yeast, primary screen, luminescence, uHTS; S. cerevisiae tim23-1 growth, BacTiter-Glo luminescence, 24 h; inhibition, % at 20 µM; AID 463212, 2010; 330,000 compounds, 1.3% hits;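 active = growth inhibition of the mutant yeast at or above 50%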;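 also: temperature-sensitive mutant grown at 25 °C; plate controls were DMSO-treated mutant yeast for no effect and medium wells lacking yeast for full effect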
B2AR ag = beta2AR agonists driving receptor internalization, primary screen, cell-based, FAP fluorogen, flow cytometry; response, % (test concentration not listed); 340,000 compounds, 0.43% hits; Am2.2-beta2AR cells; AID 504454, 2011;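 active = response above a set limit, near 3 SD of response in nonfluorescent compounds, cut at about 42% in these data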
Target sequence (P07550 whole entry, looked up): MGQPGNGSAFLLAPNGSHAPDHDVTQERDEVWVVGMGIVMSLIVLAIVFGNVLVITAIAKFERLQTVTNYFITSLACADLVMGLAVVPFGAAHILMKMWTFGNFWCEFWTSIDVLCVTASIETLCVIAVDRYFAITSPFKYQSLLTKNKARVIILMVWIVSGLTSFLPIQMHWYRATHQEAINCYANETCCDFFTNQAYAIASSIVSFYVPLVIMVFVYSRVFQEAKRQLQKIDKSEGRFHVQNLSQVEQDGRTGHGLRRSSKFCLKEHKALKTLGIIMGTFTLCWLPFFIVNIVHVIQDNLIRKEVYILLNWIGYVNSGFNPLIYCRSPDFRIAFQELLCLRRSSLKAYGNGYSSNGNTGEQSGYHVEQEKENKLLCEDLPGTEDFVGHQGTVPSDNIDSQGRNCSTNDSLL
TIM10 inh = growth inhibitors of isogenic TIM10 control yeast, primary screen, counter-screen for tim10-1 yeast inhibitor project, luminescence, uHTS; S. cerevisiae TIM10 strain growth, BacTiter-Glo luminescence, 24 h; inhibition, % at 10 µM; 330,000 compounds, 1.4% hits;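 active = inhibition of 40% or more at the single tested concentration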;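 also: wild-type TIM10 isogenic control strain grown at permissive 25 °C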
tim10-1 conf = growth inhibitors of tim10-1 mutant yeast, confirmation, single concentration, luminescence, S. cerevisiae | AID 463213, 2010 | 7,400 compounds, 56% hits | inhibition, % at 20 µM | shares compounds with tim10-1 inh | S. cerevisiae tim10-1 ts strain growth, BacTiter-Glo, 24 h;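 active = inhibition of yeast growth at or above a set limit in either of two repeat tests at 20 µM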;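 also: tim10-1 mutant grown at permissive 25 °C to find synthetic lethal compounds; 0% = DMSO yeast wells and 100% = medium wells without yeast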
* marks the source's active call; other numbers are inactive results; . = not tested or not shown. An excerpt weighted towards active compounds, which were near 3.8% of everything screened.

SMILES | tim10-1 inh | PfHsp90 set2 | tim23-1 inh | B2AR ag | TIM10 inh | tim10-1 conf
C/C(=N\N1CCN(C2c3ccccc3-c3ccccc32)CC1)c1ccco1 | 41* | 3 | 19 | -3 | 2 | 15
CCC1CCCCN1c1cc(C)nc2cc(-c3cccc(C)c3)nn12 (stereo not given) | 42* | -25 | 21 | 34 | 23 | 9
CN1C[C@@H]2[C@@H]3C(=O)N(Cc4ccccc4)C(=O)[C@@H]3[C@](Cc3ccccc3)(C1=O)N2C(=O)c1ccc(Cl)cc1 | . | 0 | . | -2 | . | .
CC1(C)CC[C@]2(C(=O)O)CC[C@]3(C)C(=CC[C@@H]4[C@@]5(C)CC[C@H](O[C@@H]6O[C@H](C(=O)O)[C@@H](O)[C@H](O[C@@H]7OC[C@H](O)[C@H](O)[C@H]7O)[C@H]6O)C(C)(C)[C@@H]5CC[C@]43C)[C@@H]2C1 | -253 | 108* | -84 | 40 | -12 | .
CS(=O)(=O)N1CCN(c2ccccc2NC(=O)c2ccco2)CC1 | 2 | 5 | -11 | -16 | -1 | .
COCCN1C=C2C(=O)C(C)(OC(=O)CCC(=O)OC)C(=O)C(Br)=C2C=C1c1ccc(OC)cc1 (stereo not given) | 11 | 5 | 20 | 18 | 13 | .
O=C1C(O)=CC(=C(c2ccccc2)c2ccccc2)c2ccccc21 | . | -6 | . | 6 | . | .
O/N=C(/c1ccc(Cl)cc1)C1CC1c1ccccc1 (stereo not given) | 51* | -10 | 39 | -3 | 35 | 27
CC12CCC(C(=O)NCCCN3CCOCC3)(OC1=O)C2(C)C (stereo not given) | 4 | -40 | 3 | -8 | -1 | .
Cc1ccc2c(c1)/C(=N/OS(=O)(=O)c1ccccc1)CCS2 | 28 | . | 2 | 2 | 9 | .
Cc1cc(=O)n(-c2ccc3ccccc3n2)[nH]1 | 54* | -15 | 12 | 11 | 13 | 19
COc1ccccc1N(C)S(=O)(=O)c1ccc(C(=O)NCc2ccccc2CN2CCCC2)cc1 | . | -6 | . | 6 | . | .
CC(=O)N1N=C(c2cccc([N+](=O)[O-])c2)OC1c1cccc(Br)c1 (stereo not given) | 45* | 4 | 47 | -6 | 22 | 29
Cn1c(NCc2c(O)ccc3ccccc23)nc2ccccc21 | 45* | . | 36 | -5 | 28 | 33*
Cc1c(C(=O)Nc2nccs2)oc2ccc(Br)cc12 | 13 | -22 | 11 | 1 | 6 | .
O=[N+]([O-])c1ccc(COc2ccc(-c3[nH]ncc3-c3ccccc3)c(O)c2)cc1 | 17 | 20 | 4 | -6 | 5 | .
Cc1ccc(Sc2oc(/C=N/n3cnnc3)cc2Br)cc1 | 46* | -11 | 35 | -15 | 20 | 17
COc1cc(/C=N/n2cnnc2)ccc1OCCOc1ccccc1 | 18 | -4 | 12 | -3 | 7 | .
CC(C)(C)NC(=O)C(c1ccncc1)N(Cc1ccco1)C(=O)c1ccc(-c2ccccc2)[nH]1 (stereo not given) | 52* | . | 35 | 11 | 25 | 42*
CSc1nc(-c2ccc(Cl)cc2)nn1C(=O)c1ccccc1 | 9 | 21 | 26 | -5 | 24 | .
COC(=O)C1=C(C)OC(N)=C(C#N)C1c1c(C)nn(-c2ccccc2)c1Cl (stereo not given) | 40* | 17 | 43 | 0 | 36 | 33*
C=CCn1c(SCc2ccc(C#N)cc2)nnc1-c1ccc(C)cc1 | 44* | . | 36 | -2 | 17 | 28
S=C(Nc1ccccc1)Nc1ccc(OCc2ccc(Cl)cc2Cl)cc1 | 48* | 15 | 3 | 10 | 21 | 19
CC(C)c1ccc(S(=O)(=O)/N=C2/C=CC(=O)c3ccccc32)cc1 | 43* | . | 34 | . | 20 | 29
O=C1C=CC2=C3c4cc(O)c(O)cc4CC3(O)COC2=C1O (stereo not given) | . | 21 | . | -7 | . | .
SMILES | tim10-1 inh | PfHsp90 set2 | tim23-1 inh | B2AR ag | TIM10 inh | tim10-1 conf
CS(=O)(=O)c1ccc(Sc2nc3ccccc3[nH]2)c([N+](=O)[O-])c1 | 10 | 17 | 10 | 2 | 1 | .
O=C(NC(CSC(=O)c1ccccc1)C(=O)O)OCc1ccccc1 (stereo not given) | . | -6 | . | -3 | . | .
O=C(Oc1ccc(Cl)c2cccnc12)c1cccnc1 | 25 | 112* | 29 | -1 | 7 | .
O=C(C1CCCN(S(=O)(=O)c2cccc3nsnc23)C1)N1CC=C(c2ccccc2)CC1 (stereo not given) | 15 | -29 | 6 | 4 | 26 | .
COC(=O)Cn1c(CN2CCN(C(=O)c3ccco3)CC2)nc2c1c(=O)n(C)c(=O)n2C | 8 | -9 | 3 | 2 | 3 | .
Clc1ccc2ncc(-c3nnnn3-c3ccccc3)c(-c3ccccc3)c2c1 | 44* | -37 | 48 | 15 | 30 | 36*
CCCCCCCCCCCCCCCC(=O)OC(CC(=O)O)C[N+](C)(C)C (stereo not given) | 64* | 109* | 4 | 26 | 5 | 22
CCOc1ccccc1N1CC(C(=O)Nc2cc(S(C)(=O)=O)ccc2Cl)CC1=O (stereo not given) | 3 | . | -3 | 3 | -3 | .
O=C(Nc1ccc(N2CCN(C(=O)c3ccccc3)CC2)c(Cl)c1)c1ccc(Br)o1 | 48* | . | 43 | 13 | 33 | 39*
CCCCNc1c(-c2ccc(OC)c(SC(C)CC)c2)nc2ccc(Cl)cn12 (stereo not given) | 9 | 18 | 28 | -7 | 16 | .
COc1cccc(NC(=O)NCCCSC2CCCCC2)c1 | 32 | -3 | 35 | -2 | 22 | .
CC(C)(C)c1ccc(OC(=O)CN2C(=O)C3C4CCC(C4)C3C2=O)cc1 (stereo not given) | 42* | -56 | 26 | -6 | 24 | 26
COc1ccccc1Nc1cc(C)nc(Nc2ccccc2OC)n1 | 40* | -17 | 42 | -1 | 34 | 24
Nc1ncnc2c(C3OC(CO)C(O)C3O)c[nH]c12 (stereo not given) | . | 1 | . | -4 | . | .
COc1ccc(NS(=O)(=O)c2cccc(C(=O)NCc3ccccc3CN3CCOCC3)c2)cc1 | . | . | . | 6 | . | .
Cc1ccc(O)c(C2=Nc3ccccc3N=C(c3cccc([N+](=O)[O-])c3)C2)c1 | 40* | -10 | 3 | -2 | 14 | 18
CC(=O)Nc1ccc(OCC(=O)N2CCC(Cc3ccccc3)CC2)cc1 | 23 | -4 | 18 | -2 | 13 | .
Cc1nnc(N/N=C/c2cc([N+](=O)[O-])c(N3CCC(C)CC3)cc2N2CCC(C)CC2)n1N | 34 | . | 33 | -3 | 27 | .
CCN(CC)CCOc1cc2c(nn1)Oc1ccccc1N2C | 11 | 13 | 25 | -27 | 14 | .
COc1cccc(Oc2nc(-c3ccncc3)nc3ccccc23)c1 | 41* | . | 47 | 15 | 22 | 22
N/C(=N\OC(=O)CCC1CCCC1)c1ccc([N+](=O)[O-])cc1 | 61* | -68 | 30 | -1 | 18 | 58*
Fc1ccc(-c2nc3nc4ccccc4nc3n2Cc2ccco2)cc1 | 43* | 9 | 49 | -5 | 36 | 33*

Assay outcomes deposited in PubChem by several laboratories.
